Test results as given in PubChem BioAssay (NCATS).
Inconclusive results are not listed. Values without a mark were called inactive. Active and inactive are the calls of the source. Calls come from the whole dose curve; as a rule, active = well fitted inhibition curve with a large enough effect; inconclusive = small, poorly fitted or top-dose-only effect; inactive = no such curve, though single readings can be large or run the other way.

What follows are compounds tested against Rap guanine nucleotide exchange factor 4 (Homo sapiens) (UniProt Q8WZA2) (assay: Confirmatory qHTS for antagonist of cAMP-regulated guanine nucleotide exchange factor 4 (EPAC2) (AID 1645885; note: nearly all actives have a fitted effect of over 25% in size)). Conditions: EPAC2 Rap1B-BODIPY-GDP exchange fluorescence, biochemical; series mostly up to 12.7 µM; activity change, negative = inhibition: at the top concentration.
% is set by controls: 0 for no effect and ±100 for the full control effect; potency is the fitted concentration of half-maximal effect.

Rap guanine nucleotide exchange factor 4 (Homo sapiens), sequence (Q8WZA2 whole entry, looked up): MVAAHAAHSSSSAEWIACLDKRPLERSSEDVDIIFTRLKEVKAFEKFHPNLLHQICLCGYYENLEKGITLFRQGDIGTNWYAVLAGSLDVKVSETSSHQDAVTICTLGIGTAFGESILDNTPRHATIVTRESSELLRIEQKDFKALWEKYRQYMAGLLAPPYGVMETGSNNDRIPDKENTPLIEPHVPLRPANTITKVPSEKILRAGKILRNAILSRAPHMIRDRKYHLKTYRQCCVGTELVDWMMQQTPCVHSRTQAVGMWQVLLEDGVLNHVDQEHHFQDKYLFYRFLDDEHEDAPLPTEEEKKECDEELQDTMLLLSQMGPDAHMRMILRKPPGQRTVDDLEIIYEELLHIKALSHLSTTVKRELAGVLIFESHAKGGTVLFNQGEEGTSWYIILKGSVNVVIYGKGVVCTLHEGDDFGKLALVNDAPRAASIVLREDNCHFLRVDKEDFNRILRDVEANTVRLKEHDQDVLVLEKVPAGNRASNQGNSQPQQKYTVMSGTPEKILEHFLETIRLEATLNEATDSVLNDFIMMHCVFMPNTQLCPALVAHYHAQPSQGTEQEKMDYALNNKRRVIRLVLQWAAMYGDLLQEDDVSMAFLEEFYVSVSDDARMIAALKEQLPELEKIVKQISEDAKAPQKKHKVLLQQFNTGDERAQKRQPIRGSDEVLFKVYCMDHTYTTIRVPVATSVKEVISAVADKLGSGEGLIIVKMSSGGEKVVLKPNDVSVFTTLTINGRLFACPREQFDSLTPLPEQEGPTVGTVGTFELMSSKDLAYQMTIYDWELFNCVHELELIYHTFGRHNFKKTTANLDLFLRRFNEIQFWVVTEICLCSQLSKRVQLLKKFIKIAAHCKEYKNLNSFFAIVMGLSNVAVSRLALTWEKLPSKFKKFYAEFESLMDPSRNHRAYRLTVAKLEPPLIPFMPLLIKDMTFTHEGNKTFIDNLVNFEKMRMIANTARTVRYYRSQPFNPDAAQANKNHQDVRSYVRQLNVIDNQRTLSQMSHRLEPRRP

Row | Structure (SMILES) | outcome | activity change, negative = inhibition | Potency
1 | COc1cccc(C(=O)Nc2nnc(-c3ccccc3)s2)c1OC | inactive; activator; fitted 0.151 uM | – | –
2 | CC(C)Oc1cccc(C(=O)Nc2ccc3oc(-c4cccc(Cl)c4)nc3c2)c1 | – | -7.47% | –
3 | CCc1ccc2c(c1)NC(=O)C2(C)Cc1ccc(Cl)s1 (stereo not given) | – | -39.3% | –
4 | Cc1cccc(-c2nc3c(cnn3-c3ccccc3)c(=O)n2-c2cccc(Cl)c2)c1 | inactive [at 12.7 µM] | – | –
5 | O=S1(=O)N=C(N(Cc2cccs2)c2ccc(O)cc2)c2ccccc21 | inactive | – | –
6 | Cc1[nH]n(-c2ccccc2)c(=O)c1C=Nc1ccc(S(=O)(=O)N=C(N)N)cc1 | – | -15.5% [at 114 µM] | –
7 | COc1ccc(OCc2nc3ccccc3n2C(C)c2ccccc2)cc1 (stereo not given) | – | 3.92% | –
8 | COc1ccc2c(c1)Cc1sc(NC(=O)c3ccccc3C)nc1-2 | – | 34.5% | –
9 | O=C(N/N=C/c1ccc(O)c(O)c1)c1ccc(CSc2cccc3cccnc23)cc1 | – | 2.91% | –
10 | COc1ccc(/C=C2\C(=O)NC(=S)N2C(=O)c2ccc(F)cc2)cc1 | – | -17.9% [at 114 µM] | –
11 | CCSc1nc2c([nH]c3ccccc32)c(=O)n1-c1cccc(OC)c1 | – | 6.52% | –
12 | Fc1ccc(/C=C2\CCCC3=C2Nc2ncnn2C3c2ccc(F)cc2)cc1 (stereo not given) | – | -7% | –
13 | Cc1ccc(N(Cc2cccs2)C(=O)c2ccc(Br)o2)cc1 | – | -27.3% | –
14 | C/C(=N\NC(=O)c1ccc(O)cc1)c1cccc(NC(=O)c2ccc(Cl)cc2)c1 | – | -1.53% [at 114 µM] | –
15 | CCn1c2c(c3cc(Cl)ccc31)CCCC2=O | inactive | – | –
16 | Cc1c(C)c2ccc(OCC(=O)Nc3ccc(S(N)(=O)=O)cc3)c(C)c2oc1=O | inactive | – | –
17 | COc1ccc(OC)c(NC(=O)CSc2nc(O)cc(=O)n2CC(C)C)c1 | – | 30.3% [at 114 µM] | –
18 | CC(=O)C(=Cc1ccc(Cl)cc1)C(=O)c1ccccc1 | – | 2.91% [at 114 µM] | –
19 | CN1CCN(c2cc(N3CCN(C(=O)c4ccco4)CC3)c3c4c(onc24)-c2ccccc2C3=O)CC1 | – | 26.3% [at 114 µM] | –
20 | Cc1ccc(C)c(Cn2c(CN(C)Cc3ccccc3)nc3c2c(=O)n(C)c(=O)n3C)c1 | – | -1.76% [at 114 µM] | –

Row | Structure (SMILES) | outcome | activity change, negative = inhibition | Potency
21 | CCOC(=O)C1=C(C)NC(C)=C(C(=O)OCC)C1c1cccc([N+](=O)[O-])c1 | – | -12.9% | –
22 | Cn1c(SCC(=O)c2cc(Cl)c(Cl)s2)nnc1-c1ccco1 | – | -0.99% [at 114 µM] | –
23 | CCN(C(=O)Cn1c(C(=O)OC)cc2sccc21)c1cccc(C)c1 | – | -12.9% | –
24 | Cc1cccc([C@H]2[C@@H]3C=CCC[C@@H]3C(=O)N2Cc2ccccc2)c1 | – | – | 42.6 µM (active)
25 | COn1c2c(c3c4nonc4ccc31)CCCC2 | inactive | – | –
26 | COc1ccccc1N1CSC2=C(C#N)C(c3ccc(SC)cc3)CC(=O)N2C1 (stereo not given) | – | -6.39% | –
27 | Cc1nc(-c2ccc(Cl)cc2)sc1CCNC(=O)c1cccs1 | – | -8.58% | –
28 | COc1ccc(CC(=O)NCc2ccc3c(c2)CCN3C(=O)c2ccc(Cl)cc2)cc1OC | – | 1.54% | –
29 | Cc1ccc(N(Cc2ccc([N+](=O)[O-])cc2)C(=O)c2ccco2)cc1 | – | – | 15.1 µM (active)
30 | CCOc1cc(/C=C2/NC(=O)NC2=O)cc(Br)c1OCc1ccc(C(=O)O)cc1 | – | 4.78% | –
31 | COc1cccc(/C=C2\SC(=S)NC2=O)c1OS(=O)(=O)c1ccc(NC(C)=O)cc1 | – | -15.4% | –
32 | O=C(Nc1cccc(Cl)c1)Nc1ccccc1NS(=O)(=O)c1cccs1 | – | -7.27% | –
33 | Cn1cnnc1SCC(=O)Nc1sc2c(c1C(N)=O)CCC2 | – | 33.3% [at 114 µM] | –
34 | O=C1C=C(NS(=O)(=O)c2ccccc2)C(=O)c2ccccc21 | inactive | – | –
35 | COc1ccc(OCc2nc3ccccc3n2Cc2ccc(C(C)(C)C)cc2)cc1 | – | 1.71% | –
36 | CCn1c(=O)c2sccc2n2c(CCCC(=O)N3CCN(c4cc(Cl)ccc4C)CC3)nnc12 | – | 4.38% | –
37 | Cc1cccc(Nc2nnc(-c3ccc(N4CCOCC4)c([N+](=O)[O-])c3)c3ccccc23)c1 | – | -4.04% [at 114 µM] | –
38 | C/C=C/COC(=O)c1[nH]c2c(c1C)C(=O)CC(c1ccco1)C2 (stereo not given) | – | -1.58% [at 114 µM] | –
39 | CN(C)S(=O)(=O)c1cccc(COC(=O)Cc2c(F)cccc2Cl)c1 | – | -15.4% [at 114 µM] | –
40 | CCc1ccc2c(c1)NC(=O)C2(C)Cc1ccc(F)cc1 (stereo not given) | – | -22.6% | –
